PubChem BioAssay (EPA / NIEHS)
Results filed as inconclusive are left out. Activity calls are given as the source filed them. Rule for the calls: active = hit-call score of the fitted dose curve at least 0.9, where 1 is the maximum; inconclusive = response in the unintended direction; inactive = score below 0.9.

Columns and labels:
[1] = target: Cellular tumor antigen p53 (Homo sapiens) (UniProt P04637); assay: TOX21_p53_BLA_p2_ratio: Tox21 HCT-116 p53 Agonism Beta-lactamase Assay, Ratio, Phase 2 (AID 2283592)
Method in brief: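 In this cell-based reporter format, HCT116 cells were dosed with chemicals delivered from DMSO by 217-fold dilution and incubated 16 h at 37C. Emission at 460 and 530 nm after 2 h CCF4-AM loading provided the ratio, fitted upward versus DMSO.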

[2] = target: Cellular tumor antigen p53 (Homo sapiens) (UniProt P04637); assay: TOX21_p53_BLA_p3_ratio: Tox21 HCT-116 p53 Agonism Beta-lactamase Assay, Ratio, Phase 3 (AID 2283596)
Method in brief: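 HCT116 p53-bla cells (4000/well) given compound in DMSO (217-fold dilution) after 5 h, incubated 16 h at 37C. CCF4-AM substrate 2 h at room temperature; 460/530 nm emission ratio, gain fitted against DMSO.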

[3] = TOX21_p53_BLA_p4_viability: Viability Assessment in the Tox21 HCT-116 p53 Agonism Beta-lactamase Assay, Phase 4 (AID 2283597);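 note: hits lower the luminescence signal meaning cytotoxicity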
Method in brief: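 We seeded HCT116 p53 reporter cells at 4000/well and waited 5 h. We then added compounds in DMSO at a 217-fold dilution and incubated for 16 h. Viability was read as CellTiter-Glo luminescence after 30 min at RT.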

[4] = target: Cellular tumor antigen p53 (Homo sapiens) (UniProt P04637); assay: TOX21_p53_BLA_p4_ratio: Tox21 HCT-116 p53 Agonism Beta-lactamase Assay, Ratio, Phase 4 (AID 2283601)
Method in brief: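 Signal is the blue/green (460nm/530nm) ratio of cleaved versus uncleaved CCF4-AM substrate, read after 2 h substrate loading. Cells were HCT116 carrying the p53-responsive beta-lactamase reporter, dosed 16 h at 37C, 5% CO2; CellTiter-Glo measured in parallel.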

[5] = target: Cellular tumor antigen p53 (Homo sapiens) (UniProt P04637); assay: TOX21_p53_BLA_p5_ratio: Tox21 HCT-116 p53 Agonism Beta-lactamase Assay, Ratio, Phase 5 (AID 2283599)
Method in brief: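 Beta-lactamase reporter ratio (blue 460 nm over green 530 nm, 405 nm excitation) after 2 h CCF4-AM loading, in HCT-116 cells exposed 16 h at 37 C to compounds pinned at 217-fold dilution. Increases relative to DMSO baseline scored.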

[6] = TOX21_p53_BLA_p5_viability: Viability Assessment in the Tox21 HCT-116 p53 Agonism Beta-lactamase Assay, Phase 5 (AID 2283600)
Method in brief: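 Compounds, pinned from DMSO at 217-fold dilution, were left on the cells for 16 h. The viability endpoint was ATP content measured by CellTiter-Glo luminescence, where falling signal reflects cytotoxicity.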

[7] = target: Thyroid hormone receptor alpha (Rattus norvegicus) + Thyroid hormone receptor beta (Rattus norvegicus) (UniProt P18113+P63059); assay: TOX21_TR_LUC_GH3_Antagonist_Followup: Tox21 GH3 Thyroid Hormone Receptor Antagonism Luciferase Follow-Up Assay (AID 2283942)
Method in brief: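 Confirmatory qHTS, antagonist mode: T3 (1.0 nM final) + test cpd, 15 conc, 92 uM–5nM final, GH3 rat pituitary line, 24 h, 37C. Luc reporter, RLU vs DMSO.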

THRA (gene 7067) = THRA (gene 7067) (UniProt P10827); assay: TOX21_TRA_COA_Antagonist_Followup_ratio: Tox21 Thyroid Hormone Receptor alpha Antagonism through Coactivator Recruitment Follow-Up Assay, Ratio (AID 2283953)
Method in brief: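 This follow-up to the GH3 luciferase screen checks specificity in a cell-free format. It measures SRC-2 coactivator peptide binding to TRα LBD by TR-FRET and scores loss of ratio signal relative to DMSO.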

[8] = TOX21_TRB_BLA_Antagonist_Followup_viability: Viability Assessment in the Tox21 Thyroid Hormone Receptor beta Antagonism Beta-lactamase (BLA) Follow-Up Assay (AID 2283961)
Method in brief: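 Viability read as CellTiter-Glo ATP luminescence (loss of signal = cytotoxicity) in the same plates as the TRβ-bla readout. TRβ-LBD/GAL4 UAS-bla HEK293T cells were exposed to compounds, 11 concentrations in triplicate, for 18 h at 37C/5% CO2.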

THRB (gene 7068) = THRB (gene 7068) (UniProt P10828); assay: TOX21_TRB_COA_Antagonist_Followup_ratio: Tox21 Thyroid Hormone Receptor beta Antagonism through Coactivator Recruitment Follow-Up Assay, Ratio (AID 2283967)
Method in brief: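 Test compound was incubated with 5.0 nM GST-TRβ LBD in 0.10% BSA. Then 200 nM fluorescein-SRC-2 peptide and 2 nM terbium anti-GST antibody were added. TR-FRET (520:495 nm) was measured and normalized to DMSO and T3 controls.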

[9] = target: Retinoic acid receptor RXR-alpha (Homo sapiens) (UniProt P19793); assay: TOX21_TR_RXR_BLA_Antagonist_Followup_ratio: Tox21 Thyroid Hormone Receptor beta Retinoid X Receptor alpha (RXRa) Antagonism Beta-lactamase (BLA) Follow-Up Assay, Ratio (AID 2283972)
Method in brief: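 Beta-lactamase reporter readout as cleaved/uncleaved substrate ratio (460:530 nm) after 2 h substrate loading at room temperature. GAL4-RXRa bla HEK293T cells were exposed 16 h at 37C to 11-point compound series; loss of signal scored against DMSO baseline.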

[10] = TOX21_TR_RXR_BLA_Antagonist_Followup_viability: Viability Assessment in the Tox21 Thyroid Hormone Receptor beta Retinoid X Receptor alpha (RXRa) Antagonism Beta-lactamase (BLA) Follow-Up Assay (AID 2283979)
Method in brief: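 Follow-up compounds (11 concentrations, triplicate) were incubated 16 h at 37C/5% CO2 with HEK293T RXRa-bla cells seeded at 2,500/well in charcoal-stripped-serum medium. ATP content by CellTiter-Glo luminescence gave viability; curves fitted in both directions against DMSO.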

Measured: AC50

Sequence of Cellular tumor antigen p53 (Homo sapiens) (P04637 whole entry, looked up): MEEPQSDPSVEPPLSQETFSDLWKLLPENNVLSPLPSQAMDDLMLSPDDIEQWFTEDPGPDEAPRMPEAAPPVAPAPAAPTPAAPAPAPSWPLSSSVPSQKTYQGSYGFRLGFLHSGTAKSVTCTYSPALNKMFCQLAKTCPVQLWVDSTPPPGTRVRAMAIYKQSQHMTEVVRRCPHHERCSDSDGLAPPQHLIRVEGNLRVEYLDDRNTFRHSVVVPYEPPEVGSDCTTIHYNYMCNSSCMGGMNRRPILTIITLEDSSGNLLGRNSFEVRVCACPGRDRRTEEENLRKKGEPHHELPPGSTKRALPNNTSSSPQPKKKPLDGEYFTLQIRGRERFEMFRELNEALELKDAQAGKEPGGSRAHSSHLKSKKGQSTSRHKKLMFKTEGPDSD
Sequence of THRA (gene 7067) (P10827 whole entry, looked up, the tested form may be a part): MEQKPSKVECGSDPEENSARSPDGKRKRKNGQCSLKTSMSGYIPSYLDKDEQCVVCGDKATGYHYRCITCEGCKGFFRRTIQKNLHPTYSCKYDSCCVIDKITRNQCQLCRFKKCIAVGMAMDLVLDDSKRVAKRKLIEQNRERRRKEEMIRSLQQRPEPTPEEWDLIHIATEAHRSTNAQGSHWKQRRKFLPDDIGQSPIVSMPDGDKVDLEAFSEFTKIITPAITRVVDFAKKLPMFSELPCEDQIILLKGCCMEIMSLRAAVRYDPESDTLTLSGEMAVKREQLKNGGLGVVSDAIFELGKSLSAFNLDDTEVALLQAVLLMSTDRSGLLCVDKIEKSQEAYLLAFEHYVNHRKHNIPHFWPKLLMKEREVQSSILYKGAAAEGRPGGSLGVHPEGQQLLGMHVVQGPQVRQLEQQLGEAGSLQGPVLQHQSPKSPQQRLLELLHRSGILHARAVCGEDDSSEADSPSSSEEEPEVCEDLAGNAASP
Sequence of Retinoic acid receptor RXR-alpha (Homo sapiens) (P19793 whole entry, looked up, the tested form may be a part): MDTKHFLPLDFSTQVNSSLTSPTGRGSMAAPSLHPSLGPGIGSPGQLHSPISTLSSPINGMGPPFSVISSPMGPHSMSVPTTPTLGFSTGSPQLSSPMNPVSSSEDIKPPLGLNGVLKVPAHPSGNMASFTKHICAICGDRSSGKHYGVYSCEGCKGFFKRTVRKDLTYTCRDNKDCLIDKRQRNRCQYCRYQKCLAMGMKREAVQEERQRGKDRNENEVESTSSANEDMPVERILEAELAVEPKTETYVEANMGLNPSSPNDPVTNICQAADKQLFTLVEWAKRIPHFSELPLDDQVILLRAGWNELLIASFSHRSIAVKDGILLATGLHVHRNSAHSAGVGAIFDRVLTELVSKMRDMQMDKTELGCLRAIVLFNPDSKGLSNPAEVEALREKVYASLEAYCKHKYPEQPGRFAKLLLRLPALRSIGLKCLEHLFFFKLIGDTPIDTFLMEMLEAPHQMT
Sequence of THRB (gene 7068) (P10828 whole entry, looked up, the tested form may be a part): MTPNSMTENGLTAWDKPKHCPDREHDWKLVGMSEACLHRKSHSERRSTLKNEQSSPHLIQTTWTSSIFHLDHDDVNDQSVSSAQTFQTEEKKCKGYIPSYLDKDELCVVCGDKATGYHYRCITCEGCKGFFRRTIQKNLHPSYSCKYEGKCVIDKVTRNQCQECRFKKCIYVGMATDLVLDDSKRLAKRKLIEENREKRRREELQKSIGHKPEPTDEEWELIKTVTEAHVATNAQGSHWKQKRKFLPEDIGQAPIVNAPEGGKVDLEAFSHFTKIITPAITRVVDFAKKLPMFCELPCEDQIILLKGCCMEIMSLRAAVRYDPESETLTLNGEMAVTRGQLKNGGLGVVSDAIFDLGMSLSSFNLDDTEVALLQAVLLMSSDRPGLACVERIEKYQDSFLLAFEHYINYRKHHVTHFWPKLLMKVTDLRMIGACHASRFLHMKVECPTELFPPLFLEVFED

CN1CCc2c(c3ccccc3n2Cc2ccccc2)C1
inactive: [1] | [2] | [3] | [4]

Cc1ccccc1N=O
inactive: [1] | [2] | [3] | [5] | [4]

COc1ccc(/C=C/c2cc(OC)cc(=O)o2)cc1
inactive: [1] | [2] | [3] | [5] | [4]

COC(=O)CS
inactive: [1] | [2] | [3] | [5] | [4]

CC(C)(C)C(=O)NCCCC(=O)O
inactive: [1] | [2] | [3] | [5] | [4]

CCN(C)C(=O)Oc1cccc([C@H](C)N(C)C)c1
inactive: [1] | [2] | [3] | [4]

COc1cc2c(cc1OC)[C@@H](c1ccccc1)CN(C)CC2
inactive: [1] | [2] | [3] | [4]

CC(=O)OCC[N+](C)(C)C
inactive: [1] | [2] | [3] | [6] | [4]

COc1ccc2c(c1OC)C(=O)O[C@@H]2[C@H]1c2c(cc3c(c2OC)OCO3)CCN1C
inactive: [1] | [2] | [3] | [5] | [4]

FC(F)(F)c1cccc(Cl)c1
inactive: [1] | [2] | [3] | [4]

CCNC(=O)C1CC(C)CCC1C(C)C (stereo not drawn)
inactive: [1] | [2] | [3] | [5] | [4]

O=C1CCCc2c1cc1ccc3cccc4ccc2c1c34
inactive: [1] | [3] | [5] | [4]
active: [2] 62.5 µM

O=C(c1ccc2c(c1)C(=O)OC2=O)c1ccc2c(c1)C(=O)OC2=O
inactive: [1] | [2] | [3] | [5] | [4]

CC1CCCC(=O)C1=O (stereo not drawn)
inactive: [1] | [2] | [3] | [6] | [4]

CC(C)COC(=O)OCN1C(=O)CN(CCN2CC(=O)N(COC(=O)OCC(C)C)C(=O)C2)CC1=O
inactive: [3]
active: [1] 4.1 µM | [2] 4.07 µM | [5] 7.4 µM | [4] 3.05 µM

OCl
inactive: [1] | [2] | [3] | [5] | [4]

S=C(SSSSSSC(=S)N1CCCCC1)N1CCCCC1
inactive: [1] | [2] | [3] | [4]

CCOC(=O)CC(=O)C(=O)OCC
inactive: [1] | [2] | [3] | [4]

COc1cc(C(=O)NC2CCCNC2)cc(OC)c1OC (stereo not drawn)
inactive: [1] | [2] | [3] | [5] | [4] | [7] | THRA (gene 7067) | [8] | THRB (gene 7068) | [9] | [10]

Cc1ccc(/C(=C\CN2CCCC2)c2ccccn2)cc1
inactive: [1] | [2] | [3] | [6] | [4]

CNC(=O)[C@H](Cc1c[nH]c2ccccc12)NC(=O)[C@@H](CC(=O)NO)CC(C)C
inactive: [1] | [2] | [3] | [4]

O=C(O)[C@H]1CN(C/C=C/P(=O)(O)O)CCN1
inactive: [1] | [2] | [3] | [6] | [4]

NS(=O)(=O)c1ccc(Cl)c(S(N)(=O)=O)c1
inactive: [1] | [2] | [3] | [5] | [4]

COc1ccc(Nc2ccc(OC)cc2)cc1
inactive: [2] | [3] | [5]
active: [1] 71.5 µM | [4] 73.2 µM

O=C1c2ccccc2C(=O)c2c1ccc(O)c2O
inactive: [1] | [2] | [3] | [5] | [4]

O=C(O)CP(=O)(O)O
inactive: [1] | [2] | [3] | [6] | [4]

CN1CCOC(c2ccccc2)c2ccccc2C1 (stereo not drawn)
inactive: [1] | [2] | [3] | [4]

CCCCCCCCCCCCCCCCI
inactive: [1] | [2] | [3] | [5] | [4]

O=C(O)CCCCCCC(=O)O
inactive: [1] | [2] | [3] | [5] | [4]

C=C1[C@H](CO)[C@@H](O)C[C@@H]1n1cnc2c(=O)[nH]c(N)nc21
inactive: [1] | [2] | [3] | [6] | [4]

Nc1c2c(nc3ccccc13)CCCC2O (stereo not drawn)
inactive: [1] | [2] | [3] | [5] | [4]

C=C(C)C(=O)OC
inactive: [1] | [2] | [3] | [5] | [4]

CN1CCCN(C(c2ccccc2)c2ccc(Cl)cc2)CC1 (stereo not drawn)
inactive: [1] | [2] | [6] | [4]
active: [3] 34.8 µM

CNC(=O)NC
inactive: [1] | [2] | [3] | [5] | [4]
